# Source: PubChem BioAssay AID1001 (Sanford-Burnham Center for Chemical Genomics, 2008)
# About 50 (0.03%) of roughly 200,000 compounds were called active. How the calls were made is not given here. For the sample, actives were picked, then their nearest neighbours and some compounds at random. Potency and affinity values are given separately.
# Target: Alkaline phosphatase, tissue-nonspecific isozyme (Homo sapiens) (UniProt P05186)
# Test: human TNAP enzyme activators, primary screen, biochemical, luminescent, no phosphate acceptor, uHTS (AID 1001)
# Conditions: purified TNAP, luminescent activation assay, at 20 µM, active compounds read high
# Sequence of Alkaline phosphatase, tissue-nonspecific isozyme (Homo sapiens) (P05186 whole entry, looked up): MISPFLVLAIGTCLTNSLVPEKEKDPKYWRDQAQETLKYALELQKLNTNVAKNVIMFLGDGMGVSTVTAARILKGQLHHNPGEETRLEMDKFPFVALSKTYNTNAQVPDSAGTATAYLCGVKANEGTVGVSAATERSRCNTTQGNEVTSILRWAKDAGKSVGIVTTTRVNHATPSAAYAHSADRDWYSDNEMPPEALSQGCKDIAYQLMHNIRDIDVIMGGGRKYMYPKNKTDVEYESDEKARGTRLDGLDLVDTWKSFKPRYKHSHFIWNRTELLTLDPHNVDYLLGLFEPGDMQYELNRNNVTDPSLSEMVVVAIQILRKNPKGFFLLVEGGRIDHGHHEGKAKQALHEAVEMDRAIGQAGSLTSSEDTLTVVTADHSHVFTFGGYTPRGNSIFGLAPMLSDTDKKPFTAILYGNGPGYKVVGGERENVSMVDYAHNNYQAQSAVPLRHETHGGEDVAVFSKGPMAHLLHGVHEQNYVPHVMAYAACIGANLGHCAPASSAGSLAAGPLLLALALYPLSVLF
row,SMILES,activation fold
1,COCc1nnc(NC(=O)c2ccc(OC)cc2OC)s1,1.1 (inactive)
2,CCCCOC(=O)c1ccc(NC(=O)CSCc2n[nH]c(=O)[nH]2)cc1,1.4 (inactive)
3,Cc1ccc(NC(=O)c2cccc(S(C)(=O)=O)c2)cc1,1.1 (inactive)
4,CC(=O)NNc1ncnc2c1cnn2-c1ccc(C)c(Cl)c1,2.2 (inactive)
5,CC1CCCN(c2nc3ccccc3nc2C(C#N)C(=O)OC2CCCCC2)C1 (configuration not stated),1 (inactive)
6,COC(=O)c1sccc1NC(=O)Cn1nnc(-c2ccc(C)cc2)n1,1 (inactive)
7,CCS(=O)(=O)N1CCC(NC(=O)c2ccco2)CC1,1.1 (inactive)
8,Cc1cc([N+](=O)[O-])nn1CC(=O)Nc1ccc(F)cc1,1.1 (inactive)
9,Cc1cc(C)c(NC(=O)CN2CCN(C)CC2)c(C)c1,1.2 (inactive)
10,CCCCNC(=O)CCC(=O)NNc1nc2ccccc2c2nc(-c3ccccc3)nn12,1.6 (inactive)
11,CN(C)CCNc1ccc(-c2nn(C)c(=O)c3ccccc23)cc1[N+](=O)[O-],1 (inactive)
12,COC(=O)C1=C(C)N=C2SC(C#N)=C(N)N2C1c1ccc(OC)cc1 (configuration not stated),1 (inactive)
13,O=C(NC1CCCCC1)C1CCN(C(=O)c2ccc(-c3ccccc3)cc2)CC1,1.1 (inactive)
14,O=C(OCc1cc2ccccc2[nH]c1=O)C1CCCO1 (configuration not stated),1.1 (inactive)
15,CC1CCN(Cc2nc(Cl)c3c4c(sc3n2)CCC4)CC1,1 (inactive)
16,Cc1cc(C)cc(CC(Cc2nc3ccccc3[nH]2)c2nc3ccccc3[nH]2)c1 (configuration not stated),1.6 (inactive)
17,Cc1nn(CC(=O)NC2C(=O)N3C(C(=O)O)=C(CSc4nnnn4C)CSC23)cc1Br (configuration not stated),1.2 (inactive)
18,O=C(O)c1ccc(CNC(=O)c2ccc(C(F)(F)F)cc2)cc1,1 (inactive)
19,COc1cccc(-c2nnc(Nc3nc4c(F)cccc4s3)o2)c1,1.7 (inactive)
20,O=C(CN1C(=O)S/C(=C\c2ccccc2)C1=O)NNC(=O)c1ccccc1O,2.2 (inactive)
21,O=C(Nc1cccc2ccccc12)c1ccc([N+](=O)[O-])s1,1 (inactive)
22,C/C(=N\NC(=O)c1nn(C)cc1Cl)c1ccncc1,1.2 (inactive)
23,CCc1cc2c(=O)[nH]c(-c3ccccn3)nc2s1,1.8 (inactive)
24,Cc1nc(N2CCN(C(c3ccccc3)c3ccccc3)CC2)nc2c1C(=O)CCC2,1.1 (inactive)
25,CCC(C)NC(=O)CSC1=Nc2ccccc2C2=NC(c3ccccc3)C(=O)N12 (configuration not stated),1 (inactive)

row,SMILES,activation fold
1,O=C(CCN1C(=O)/C(=C/c2ccccc2)SC1=S)NNC(=O)c1cccnc1,1.6 (inactive)
2,Cc1sc2nc(-c3ccccn3)[nH]c(=O)c2c1-c1ccccc1,1.4 (inactive)
3,CN(C)CCNC(=O)c1ccc(-c2nn(C)c(=O)c3ccccc23)cc1,1.1 (inactive)
4,Cn1nc(CC(=O)NC2CCCCCC2)c2ccccc2c1=O,1.1 (inactive)
5,C=CCNC(=S)NNC(=O)C(CCC(C)C)CC(C)(C)O (configuration not stated),1.1 (inactive)
6,COc1cc(NC(=O)CN2CCCCC2)c(C)cc1[N+](=O)[O-],1.1 (inactive)
7,O=S1(=O)NC2CCCCCN2c2ccc(F)cc21 (configuration not stated),1.1 (inactive)
8,Cc1cccc(-c2nsc(SCC(=O)N3CCCC3)n2)c1,1.1 (inactive)
9,CC(C)C(OC(=O)C1=Cc2ccccc2OC1)C(=O)NC1CCCC1 (configuration not stated),1.2 (inactive)
10,C=CCN1C(=O)C(C)(C)Nc2ccccc21,1.1 (inactive)
11,N#Cc1c(SCC(=O)O)nc(-c2ccccc2)c2c1CCCC2,1 (inactive)
12,O=C1N(CCCN2C(=O)C3(OCCO3)c3ccccc32)c2ccccc2C12OCCO2,1 (inactive)
13,COc1ccccc1CNC(=O)Cc1ccc(Br)cc1,1.2 (inactive)
14,COc1ccc(C)cc1-n1[nH]nnc1=S,1 (inactive)
15,Cn1c(C(=O)NCC2CCCO2)cc2c(=O)n(C)c3ccccc3c21 (configuration not stated),1.1 (inactive)
16,CCSC1=C(C#N)C2(CCCC2)C(C#N)=C(N)N1,1 (inactive)
17,Cn1c(=O)c2c(nc(N/N=C3\CCCc4ccccc43)n2Cc2ccc(F)cc2)n(C)c1=O,2.2 (inactive)
18,CCOC(=O)C1(Cc2cccc(OC)c2)CCN(Cc2cnc(C)s2)CC1,1 (inactive)
19,CNC(=S)NC1CC2CCCC(C1)N2Cc1ccc(C)cc1 (configuration not stated),1.1 (inactive)
20,Cn1cccc1C(=O)C(=O)Nc1ccccc1C(F)(F)F,1.2 (inactive)
21,O=C(Nc1ccccc1-c1ccccc1)NC1CC2CCCC(C1)N2Cc1ccc(F)cc1 (configuration not stated),2.7 (inactive)
22,CCOc1ccc(-n2cc(-c3ccccc3)c3c(N4CCOCC4)ncnc32)cc1,1.1 (inactive)
23,COc1cccc(/C=N/NC(=O)c2[nH]c(C)c(C(=O)N/N=C/c3cccc(OC)c3)c2C)c1,1.2 (inactive)
24,O=c1cc(NCc2ccc3c(c2)OCO3)[nH]c(=O)n1-c1ccc(Cl)cc1,1.1 (inactive)
25,CCCCN1CNC(=S)N(Cc2ccccc2)C1,0.9 (inactive)

row,SMILES,activation fold
1,COc1ccccc1NC(=S)NNC(=O)c1nn(C)c(C)c1Cl,1.2 (inactive)
2,CN1CCN(C(c2ccccn2)c2cc(Cl)c3cccnc3c2O)CC1 (configuration not stated),2.5 (inactive)
3,CCCCC(=O)Nc1ccc(C(=O)OC2CCCCC2)cc1,1 (inactive)
4,COC(=O)NNC(=O)c1ccc(C(C)(C)C)cc1,1.1 (inactive)
5,Cc1ccc2nc(-c3ccccc3)c(CN3CCN(c4ccccc4F)CC3)n2c1,1.1 (inactive)
6,CC(C)CCC(C(=O)O)C(C)CC(=O)NNC(=O)c1ccco1 (configuration not stated),1.1 (inactive)
7,OCCNc1ncnc2c1c(-c1ccccc1)c(-c1ccccc1)n2Cc1ccco1,1.1 (inactive)
8,CCOC(=O)c1csc(Nc2nc3ccc(F)cc3s2)n1,1.1 (inactive)
9,Cc1c2cc(O)c(=O)cc-2oc2cc(O)c(O)cc12,0.4 (inactive)
10,CC(C)N1CCC2(CC1)C(C#N)=C(N)NC(S)=C2C#N,5.8 (active)
11,CCCCCCCC(=O)NNC(=O)c1ccc(F)cc1,2.1 (inactive)
12,CC(C)C(=O)NNC(=O)c1ccccn1,1.2 (inactive)
13,Cn1cc(Cl)c(C(=O)NC2CCCCCC2)n1,1.2 (inactive)
14,COC(=O)c1ccc(N=Cc2c(C(F)(F)F)[nH][nH]c2=O)cc1,0.8 (inactive)
15,CCOC(=O)c1ccc(NCc2ccc3c(c2)OCO3)cc1,1 (inactive)
16,CC(C)CNC(=O)C(=O)NNC(=O)c1ccco1,1.1 (inactive)
17,COCCNC(=S)N/N=C(\C)c1ccccc1F,1 (inactive)
18,O=C(COc1ccc(Cl)cc1)NCc1nnc(SCC(=O)NCCc2ccccc2)o1,1.1 (inactive)
19,COC(=O)Cn1c(CN2CCC(Cc3ccccc3)CC2)nc2c1c(=O)n(C)c(=O)n2C,1.1 (inactive)
20,Fc1ccc(C2CC(c3ccc(F)cc3)n3ncnc3N2)cc1 (configuration not stated),1.1 (inactive)
21,Cc1ccc(S(=O)(=O)NNC(=O)C(=O)NNc2ccccn2)cc1,2.9 (inactive)
22,Cc1c(C(=O)Oc2cc(N)n(S(C)(=O)=O)n2)cccc1[N+](=O)[O-],1 (inactive)
23,CCOC(=O)/C(N=Nc1sc(C(=O)OCC)c(C)c1C(=O)OCC)=C(\C)O,1 (inactive)
24,O=C(O)/C=C/C(=O)N1CCN(S(=O)(=O)c2cccc(C(F)(F)F)c2)CC1,1.1 (inactive)
25,COc1ccc(Cl)cc1NC(=O)CN1CCC(n2nnc3cc(F)ccc32)CC1,1.5 (inactive)

row,SMILES,activation fold
1,COc1ccc(/C=C2\SC(=O)N(CC(=O)NNC(=O)c3ccccc3O)C2=O)cc1OC,2.4 (inactive)
2,O=C(NNc1ccccn1)C(=O)NNS(=O)(=O)c1ccc(F)cc1,2.7 (inactive)
3,CCn1cc(S(=O)(=O)CC(=O)Nc2ccc3c(c2)OCCO3)c2ccccc21,1.1 (inactive)
4,CC(C)=CCSc1nnc([C@@H](NC(=O)OC(C)(C)C)C(C)C)o1,1.1 (inactive)
5,CC(/C=N/NC(=O)Cc1cccs1)=C\c1ccccc1,1 (inactive)
6,CC(C)c1[nH]nc2c1C1(CCN(Cc3ccccc3)CC1)C(C#N)=C(N)O2,0.9 (inactive)
7,CCOCCCNC(=O)CCC(=O)NNc1nc2ccccc2c2nc(-c3ccccc3)nn12,2.1 (inactive)
8,COc1ccc(OC)c(-c2c3cc(O)c(=O)cc-3oc3cc(O)c(O)cc23)c1,3.9 (active)
9,Cc1cc(N2CCCCC2)nc(NCc2ccccc2)n1,1 (inactive)
10,Cc1ccc(CC(=O)Nc2nc3ccccc3s2)cc1,1 (inactive)
11,CCN(CC)c1ccc(C=Nc2ccc(N(C)C)cc2)c(O)c1,2.3 (inactive)
12,COCCCNC(=O)CCC(=O)NNc1nc2ccccc2c2nc(-c3ccccc3)nn12,2.3 (inactive)
13,Cc1ccc(O)c(-c2cc(-c3ccccc3[N+](=O)[O-])[nH]n2)c1,2.3 (inactive)
14,CCOC(=O)N1CCC(NC(=O)CSc2cc(=O)n(CC)c3ccccc23)CC1,1.2 (inactive)
15,Cc1cccc2sc(NC(=O)CN(C)S(=O)(=O)c3ccc(Br)s3)nc12,1 (inactive)
16,OC(Cn1ccnc1)c1ccc(Cl)cc1Cl (configuration not stated),1 (inactive)
17,Cc1cc2oc(=O)cc(CN3CCN(Cc4ccccc4)CC3)c2cc1Cl,1 (inactive)
18,COc1ccc(N/C=C\C(=O)c2ccc(Br)cc2)cc1OC,1.1 (inactive)
19,CCCCCC(=O)NNC(=O)c1ccc(F)cc1,1 (inactive)
20,Cn1nc(CC(=O)NC2CCCCC2)c2ccccc2c1=O,1.1 (inactive)
21,Cc1ccc(C)c(NC(=O)CS(=O)(=O)c2c[nH]c3ccccc23)c1,1 (inactive)
22,CC(=O)NC(=S)Nc1ccc(NC(=O)COc2ccc(C(C)C)cc2)cc1,1 (inactive)
